The supplement of paper PMC6555819

What was measured:
Test in all cases: PBM binding z-score (relative to random genomic background probes); higher = stronger binding; sequences stand for … in GC…GCGATTGACAGCGTAGAATGAAGG
[1] = system: FXR:RXRa (NR concentration 270 nM, RXRa partner concentration 90 nM)
Method in brief: (§1)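 For binding z-scores, the reference was random background probes on custom Agilent 4×180K protein-binding microarrays. These arrays were incubated 1 h with ligand-free nuclear receptor dimers in PBS pH 7.4, 2% milk, 0.02% Triton X-100, 1 mM DTT, 0.2 mg/mL BSA and 0.4 mg/ml salmon testes DNA. Fluorescence was scanned after antibody detection of each partner (one per run) and regression-normalized.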

[2] = system: LXRa:RXRa (NR concentration 270 nM, RXRa partner concentration 90 nM)
Method in brief: as §1

[3] = system: LXRa homodimer (NR concentration 270 nM)
Method in brief: as §1

[4] = system: LXRb:RXRa (NR concentration 270 nM, RXRa partner concentration 90 nM)
Method in brief: as §1

[5] = system: LXRb homodimer (NR concentration 270 nM)
Method in brief: as §1

[6] = system: PPARa:RXRa (NR concentration 270 nM, RXRa partner concentration 90 nM)
Method in brief: as §1

[7] = system: PPARg:RXRa (NR concentration 180 nM, RXRa partner concentration 90 nM)
Method in brief: as §1

[8] = system: PPARg:RXRa 270nM:90nM, anti-RXR (NR concentration 270 nM, RXRa partner concentration 90 nM)
Method in brief: as §1

[9] = system: PPARg:RXRa 30nM:10nM, anti-RXR (NR concentration 30 nM, RXRa partner concentration 10 nM)
Method in brief: as §1

[10] = system: PPARg:RXRa 90nM:30nM, anti-RXR (NR concentration 90 nM, RXRa partner concentration 30 nM)
Method in brief: as §1

[11] = system: PPARg:RXRa DBDmut IVT, anti-RXR (DBD mutation: RXRa K156A/R161A, NR concentration 270 nM, RXRa partner concentration 90 nM)
Method in brief: as §1

[12] = system: PPARg:RXRa IVT, anti-PPARg (NR concentration 270 nM, RXRa partner concentration 90 nM)
Method in brief: as §1

[13] = system: PPARg DBDmut:RXRa IVT, anti-PPARg (DBD mutation: PPARg1 K132A/R137A, NR concentration 270 nM, RXRa partner concentration 90 nM)
Method in brief: as §1

[14] = system: PPARg DBDmut IVT, anti-PPARg (DBD mutation: PPARg1 K132A/R137A, NR concentration 270 nM)
Method in brief: as §1

[15] = system: PPARg homodimer (NR concentration 180 nM)
Method in brief: as §1

[16] = system: PXR:RXRa (NR concentration 270 nM, RXRa partner concentration 90 nM)
Method in brief: as §1

[17] = system: PXR homodimer (NR concentration 270 nM)
Method in brief: as §1

[18] = system: RARa:RXR (NR concentration 270 nM, RXRa partner concentration 90 nM)
Method in brief: as §1

[19] = system: RARa homodimer (NR concentration 270 nM)
Method in brief: as §1

[20] = system: RARb:RXRa (NR concentration 270 nM, RXRa partner concentration 90 nM)
Method in brief: as §1

Sequence	PBM binding z-score [1]	PBM binding z-score [2]	PBM binding z-score [3]	PBM binding z-score [4]	PBM binding z-score [5]	PBM binding z-score [6]	PBM binding z-score [7]	PBM binding z-score [8]	PBM binding z-score [9]	PBM binding z-score [10]	PBM binding z-score [11]	PBM binding z-score [12]	PBM binding z-score [13]	PBM binding z-score [14]	PBM binding z-score [15]	PBM binding z-score [16]	PBM binding z-score [17]	PBM binding z-score [18]	PBM binding z-score [19]	PBM binding z-score [20]
CGTCCAAGATCAATGCTAGGTCAGTGAAAGCATT	0.162	0.466	0.903	0.371	0.134	0.544	-0.0678	-0.118	-0.166	-0.214	0.0283	0.44	-0.261	0.071	0.835	0.204	0.467	0.725	0.103	1.7
GCGACTTGGGCATCAGCAGGTTACCATAACTTAA	-0.439	-0.445	-0.567	-0.214	-0.905	-0.0723	0.0729	-0.529	-0.585	-0.893	-0.319	-0.238	-1.02	-0.802	-0.13	-0.0644	-0.495	0.232	-0.904	0.00104
GATATAGGGTCAAGGCCAGAGTACGCGTATTGAT	7.01	4.58	0.271	3.91	0.188	5.82	6.29	6.2	3.04	5.65	4	4.64	1.73	1.98	3.01	4.14	0.146	4.91	1.13	4.62
CGTCTAAGGTCAGAGAGGTCAGTGAATGCCGAGT	6.73	5.75	3.47	5.03	0.521	5.48	4.02	5.03	1.38	3.5	3.8	3.69	0.924	-0.453	4.52	6.51	12	5.99	1.28	5.56
ACTCGGAAGACAAAGGTCAGAGCTACGCCAGTGA	3.29	3.7	1.47	3.28	0.387	4.48	4.43	4.75	2.83	4.83	0.385	1.77	0.488	-0.549	2.44	3.25	0.247	3.84	0.864	4.07
CCAGCCAGGTGAAAGGTAACTCAGTCTGGTACGC	0.269	0.156	-0.445	0.354	-1.15	3.65	6.97	6.34	5.76	7.61	2.75	3.85	-0.331	-0.965	1.03	0.479	-0.522	1.32	-0.603	0.935
TCGAGTAGGTTACCGATGGGGCATTCAGCTTTCT	0.211	0.803	-0.358	0.678	-0.864	1.29	0.217	1.3	1.26	1.3	3.39	2.48	-0.681	-0.945	-0.276	-0.00678	-0.759	0.377	-0.625	0.88
TTACCAAGTTGAAGGTCGTTGATCCCTCTGTAGA	2.26	2.28	0.241	1.56	-0.05	1.59	0.598	2.48	1.36	2.27	0.297	0.442	0.321	-0.391	0.828	1.59	0.298	1.21	0.00913	1.15
TCTTGTAGATCAACAGGAGGTTCAGAAAGATCGA	0.027	-0.0973	-0.476	-0.000896	-0.414	0.453	-0.062	1.25	2.65	2.18	1.5	0.779	0.136	0.251	-0.725	0.256	-0.264	0.00715	-0.572	0.0281
AGAACGAGGGCACGGTGAGTTGATAGCAGAGTAG	1.12	0.775	-0.352	0.306	-0.638	2.61	2.7	2.19	0.933	1.2	3.46	4.14	1.46	0.552	0.477	1.76	0.0665	1.27	-0.263	2.75
CCTAGCAGGCCCGGGTCACTCAAGCATTTCGCTT	1.18	1.11	-0.362	1.25	-0.958	2.17	-0.225	0.755	-0.825	0.0676	-0.956	-0.289	-1.26	-1.82	0.788	1.78	-0.484	2.49	-0.473	1.63
TATACAGGGTCATAGGCCAGAGTACGAATGTCGA	6.89	6	1.98	4.45	1.7	5.81	7.21	6.45	3.76	5.8	2.32	4.47	2.52	2.28	2.09	4	0.517	5.18	1.43	4.25
TCTTGTAGATCAGAAGGTTAAGAAAGCTGGCCAA	0.619	1.02	0.09	1.16	-0.193	1.54	0.167	2.4	3.46	3.03	1.98	0.611	0.0732	-0.22	0.201	0.61	0.0531	0.924	0.498	1.07
